High-throughput results deposited in PubChem by NMMLSC.
Bead autofluor – flagged as autofluorescent in microsphere protease counterscreen; compound autofluorescence counterscreen, microsphere flow cytometry; stronger effect = higher value; fluorescence intensity (no concentration beside the values); 360,000 compounds, 3.1% hits; in the data active = fluorescence intensity above about 16000; inconclusive = no clear call, values can overlap the other calls
Anthrax LF inh2 – Bacillus anthracis LF protease inhibitors, primary screen, biochemical, multiplex microsphere, MLPCN library; Lethal factor (Bacillus anthracis), P15917; multiplex microsphere protease cleavage assay; inhibition, % at 10 µM; 360,000 compounds, 0.12% hits; AID 588501, 2011
BoNT-F LC inh – BoNT/F light chain protease inhibitors, primary screen, biochemical, flow cytometry, MLPCN library. 360,000 compounds, 0.22% hits. Botulinum neurotoxin type F light chain protease (Clostridium botulinum). Multiplex microsphere protease cleavage assay. inhibition, % at 10 µM; in the data active = inhibition above about 35%, passing the limit was not always enough; inconclusive = no clear call, values can overlap the other calls
BoNT-A LC inh2 – BoNT/A light chain protease inhibitors, primary screen, biochemical, flow cytometry, MLPCN library | 360,000 compounds, 0.17% hits | Botulinum neurotoxin type A light chain protease (Clostridium botulinum A str. ATCC 3502) | inhibition, % at 10 µM | multiplex microsphere protease substrate cleavage
Numbers stand for hits; n = inactive; u = inconclusive. Most compounds without a hit are left out; they make up all but 3.5% or so of the library. Cut-off read from the data, not from the text of the source, unless noted: active = inhibition above about 30%; inconclusive = no clear call, values can overlap the other calls; inactive = below that.

SMILES	Bead autofluor	Anthrax LF inh2	BoNT-F LC inh	BoNT-A LC inh2
COc1ccc(NC(=O)NNC(=O)CCc2ccc(O)c(O)c2)cc1OC	u	n	n	n
O=C1N(CN2CCN(c3cccc(Cl)c3)CC2)c2ccccc2C12OCCCO2	21061	n	n	n
COc1cc(C(=O)N(Cc2ccc(F)cc2)C2CCS(=O)(=O)C2)cc(OC)c1OC (stereo not drawn)	17106	n	n	n
CC1CCC(C(=O)c2c(O)c3ccccc3oc2=O)CC1 (stereo not drawn)	20872	n	n	n
COC(=O)C1[C@H]2C(=O)N(Cc3cccs3)C[C@]23C=C[C@H]1O3 (stereo partly drawn)	23081	n	n	n
CCOc1cc(C)c(-c2onc(C(F)(F)F)c2-c2csc(C)n2)c(O)c1	22729	n	n	n
Cc1cc(C)c(C(N)=O)c(SCC(=O)c2cc(C)c(C)cc2C)n1	n	n	n	n
C(=C\c1ccccc1)/CSc1nnc(-c2ccncc2)n1Cc1ccco1	n	n	n	n
O=C(Nc1ccccc1)N1CCNCC1	n	n	n	n
Cc1cnn(CCC(=O)NNC(=S)NCC(C)C)c1	n	n	n	n
COc1ccc(N(C)S(=O)(=O)c2cccc3cccnc23)c(OC)c1	16783	n	n	n
Cc1ccc2nc(C3CCN(CC(=O)Nc4ccc5c(c4)OCCO5)CC3)[nH]c2c1	23511	n	n	n
c1ccc(-n2nnnc2SCc2cn3cccnc3n2)cc1	23611	n	n	n
CCOC(=O)C1=C(C)NC2=C(C(=O)CCC2)C1c1cccnc1 (stereo not drawn)	23612	n	n	n
CC(C)CC(=O)NC1(C(F)(F)F)C(=O)N(Cc2ccccc2)C2=C1C(=O)CC(C)(C)C2 (stereo not drawn)	21893	n	n	n
O=C(CCS(=O)(=O)Cc1ccc(Cl)cc1)NCCCN1CCOCC1	23981	n	n	n
N#Cc1ccc(NC(=O)C2CC(c3ccc(F)cc3)=NO2)cc1 (stereo not drawn)	22651	n	n	n
COc1ccc(-c2cc(N)n(S(=O)(=O)c3c(F)c(F)c(F)c(F)c3F)n2)cc1OC	16388	n	n	u
c1nc(NC2CCCCCC2)c2[nH]cnc2n1	n	n	n	n
CC(=O)c1ccc(N2CCN(Cc3nc(Cc4ccccc4)no3)CC2)cc1	n	n	n	n
Cc1cc(OCCSc2nnc(-c3cccs3)n2C)ccc1Cl	n	n	n	n
O=C(CN(CCc1ccccc1)C(=O)CN1C(=O)COc2ccccc21)NCc1ccco1	23028	n	n	n
COc1ccc(C)cc1NC(=O)CN(C)S(=O)(=O)c1cccs1	n	n	n	n
O=C(CSc1nc2ccccc2c(=O)n1NC(=O)c1ccccc1)c1ccccc1	22548	n	n	n
CCc1c(C(=O)NNC(=S)NCC2CCCO2)csc1C (stereo not drawn)	n	n	n	n
SMILES	Bead autofluor	Anthrax LF inh2	BoNT-F LC inh	BoNT-A LC inh2
CCC(=O)Oc1ccc(-c2nc(-c3cccnc3)no2)cc1	20402	n	n	n
Cc1ccc(C(=O)N2CCc3ccccc3C2)cc1S(=O)(=O)N1CCOCC1	n	n	n	n
Brc1ccc(Oc2nnnn2-c2ccccc2)cc1	n	n	n	n
CCCCOC(=O)CCCN1C(=O)/C(=C2\SC(=S)N(CCCC(=O)OCCCC)C2=O)SC1=S	n	45	n	65
O=C(NC1CCN(Cc2ccccc2)CC1)c1ccc(S(=O)(=O)NCc2ccco2)cc1	n	n	n	n
CCOC(=O)c1cnc(-n2nc(C)cc2C)nc1NC(C)c1ccccc1 (stereo not drawn)	16140	n	n	n
COc1ccc(Cn2nnnc2C(c2cc3cccc(C)c3[nH]c2=O)N2CCOCC2)cc1 (stereo not drawn)	n	n	n	n
CC(=O)NC(c1ccccc1)c1nc(-c2ccc(C)c(C)c2)cs1 (stereo not drawn)	n	n	n	n
COc1cccc(C(=O)NNC2=CC(=O)CC(C)(C)C2)c1	20933	n	n	n
CCN(CC(=O)Nc1ccccc1C(F)(F)F)C(=O)CCOc1ccc(C)cc1	n	n	n	n
COCCn1c(SCC(=O)Nc2nnc(C)s2)nnc1-c1cc2ccccc2cc1O	n	n	n	n
CCOC(=O)C1=C(N)OC2=C(C(=O)CC(C)(C)C2)C1c1cccnc1 (stereo not drawn)	22141	n	n	n
Cn1cc([C@@H]2C[C@H]3CN(Cc4cccc(Cl)c4)C(=O)[C@]34CCCN24)c2ccccc21	17603	n	n	n
Cc1ccc(C)c(NC(=O)CNS(=O)(=O)c2ccccc2)c1	16924	n	n	u
Cc1cnn(C2CCN(C)CC2)c1N	16760	n	n	n
O=C(OCc1cccc(F)c1)c1ccc2c(c1)-c1ccccc1C2=O	22813	n	n	n
COc1ccc(S(=O)(=O)NCc2ccccc2)cc1	21265	n	n	n
COc1cc(C(O)c2nc3ccccc3n2C(C)C)cc(OC)c1OC (stereo not drawn)	n	n	n	n
O=C(NC1CC(=O)N(c2ccc(F)cc2)C1)C(=O)c1c[nH]c2ccccc12 (stereo not drawn)	n	n	n	n
N=c1sccn1CC(=O)Nc1ccc(Cl)cc1[N+](=O)[O-]	n	n	n	n
CCOC(=O)N1CCN(C(=O)C[C@@H]2C[C@@]3(C(=O)OC)CCCCC=C3N(Cc3ccccc3)C2=O)CC1	n	n	n	n
CC(C)Cc1cc(C(=O)O)c2ccccc2n1	18252	n	n	n
C/C(=N\NC(=O)c1c[nH]c2ccccc12)c1ccc(C)o1	23011	n	n	n
Cc1c(CCC(=O)NCCCC(=O)O)c(=O)oc2cc3oc4c(c3cc12)CCCC4	n	n	n	n
O=C(CCSc1nnc(-c2ccccc2)o1)N1CCOCC1	n	n	n	n
SMILES	Bead autofluor	Anthrax LF inh2	BoNT-F LC inh	BoNT-A LC inh2
CCN(CC)c1nc(N)nc(NS(=O)(=O)c2ccc(Cl)cc2)n1	19449	n	n	u
CCCCC(=O)NC(=S)Nc1ccccc1C(=O)Nc1ccccc1	17346	n	n	u
CC1CCC(NC(=O)c2cccn2C)CC1 (stereo not drawn)	n	n	n	n
COc1ccc(NC(=O)CCCc2nc3ccccc3c(=O)[nH]2)cc1Cl	n	n	n	n
COc1ccc(S(=O)(=O)NCCCCNS(=O)(=O)c2ccc(OC)cc2)cc1	n	n	n	n
Cc1ccc(S(=O)(=O)NCC(=O)NC2CCCC2)cc1	23092	n	n	n
CC(C)Cn1c(-c2csc3ccccc23)n[nH]c1=S	n	n	n	n
O=C(c1ccc(CNS(=O)(=O)c2ccccc2)cc1)N1CCN(c2ccccn2)CC1	n	n	n	n
O=C(CCN1C(=O)COc2ccccc21)NCCCN1CCc2ccccc2C1	18721	n	n	n
COc1cccc(NC(=O)COC(=O)c2c3c(nc4ccccc24)CCC(C)C3)c1 (stereo not drawn)	19387	n	n	n
